Data as given in the supplement of paper PMC6555819.

How the values were obtained:
Assay in all cases: PBM binding z-score (relative to random genomic background probes); higher = stronger binding; sequences stand for … in GC…GCGATTGACAGCGTAGAATGAAGG
[1] = test system: FXR:RXRa (NR concentration 270 nM, RXRa partner concentration 90 nM)
Summary of the method: (§1)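 For binding z-scores, the reference was random background probes on custom Agilent 4×180K protein-binding microarrays. These arrays were incubated 1 h with ligand-free nuclear receptor dimers in PBS pH 7.4, 2% milk, 0.02% Triton X-100, 1 mM DTT, 0.2 mg/mL BSA and 0.4 mg/ml salmon testes DNA. Fluorescence was scanned after antibody detection of each partner (one per run) and regression-normalized.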

[2] = test system: LXRa:RXRa (NR concentration 270 nM, RXRa partner concentration 90 nM)
Summary of the method: as §1

[3] = test system: LXRa homodimer (NR concentration 270 nM)
Summary of the method: as §1

[4] = test system: LXRb:RXRa (NR concentration 270 nM, RXRa partner concentration 90 nM)
Summary of the method: as §1

[5] = test system: LXRb homodimer (NR concentration 270 nM)
Summary of the method: as §1

[6] = test system: PPARa:RXRa (NR concentration 270 nM, RXRa partner concentration 90 nM)
Summary of the method: as §1

[7] = test system: PPARg:RXRa (NR concentration 180 nM, RXRa partner concentration 90 nM)
Summary of the method: as §1

[8] = test system: PPARg:RXRa 270nM:90nM, anti-RXR (NR concentration 270 nM, RXRa partner concentration 90 nM)
Summary of the method: as §1

[9] = test system: PPARg:RXRa 30nM:10nM, anti-RXR (NR concentration 30 nM, RXRa partner concentration 10 nM)
Summary of the method: as §1

[10] = test system: PPARg:RXRa 90nM:30nM, anti-RXR (NR concentration 90 nM, RXRa partner concentration 30 nM)
Summary of the method: as §1

[11] = test system: PPARg:RXRa DBDmut IVT, anti-RXR (DBD mutation: RXRa K156A/R161A, NR concentration 270 nM, RXRa partner concentration 90 nM)
Summary of the method: as §1

[12] = test system: PPARg:RXRa IVT, anti-PPARg (NR concentration 270 nM, RXRa partner concentration 90 nM)
Summary of the method: as §1

[13] = test system: PPARg DBDmut:RXRa IVT, anti-PPARg (DBD mutation: PPARg1 K132A/R137A, NR concentration 270 nM, RXRa partner concentration 90 nM)
Summary of the method: as §1

[14] = test system: PPARg DBDmut IVT, anti-PPARg (DBD mutation: PPARg1 K132A/R137A, NR concentration 270 nM)
Summary of the method: as §1

[15] = test system: PPARg homodimer (NR concentration 180 nM)
Summary of the method: as §1

[16] = test system: PXR:RXRa (NR concentration 270 nM, RXRa partner concentration 90 nM)
Summary of the method: as §1

[17] = test system: PXR homodimer (NR concentration 270 nM)
Summary of the method: as §1

[18] = test system: RARa:RXR (NR concentration 270 nM, RXRa partner concentration 90 nM)
Summary of the method: as §1

[19] = test system: RARa homodimer (NR concentration 270 nM)
Summary of the method: as §1

[20] = test system: RARb:RXRa (NR concentration 270 nM, RXRa partner concentration 90 nM)
Summary of the method: as §1

Row | Sequence | PBM binding z-score [1] | PBM binding z-score [2] | PBM binding z-score [3] | PBM binding z-score [4] | PBM binding z-score [5] | PBM binding z-score [6] | PBM binding z-score [7] | PBM binding z-score [8] | PBM binding z-score [9] | PBM binding z-score [10] | PBM binding z-score [11] | PBM binding z-score [12] | PBM binding z-score [13] | PBM binding z-score [14] | PBM binding z-score [15] | PBM binding z-score [16] | PBM binding z-score [17] | PBM binding z-score [18] | PBM binding z-score [19] | PBM binding z-score [20]
1 | CGAACAAGGGCATGAGTTGATAGCAAATGCCGAT | -0.0162 | 0.00346 | -0.221 | -0.134 | -0.495 | 0.425 | 0.963 | 0.765 | 0.259 | 0.196 | 1.66 | 0.813 | -0.522 | -0.153 | 0.0917 | -0.0332 | -0.184 | -0.0493 | 0.0122 | 2.02
2 | GCTAGCAGGCCATTTGGGTCACTAAATGACGGGC | 0.069 | -0.203 | -0.746 | -0.105 | -1.17 | 1.44 | 0.795 | 0.692 | -0.344 | 0.257 | 1.58 | 2.38 | -1.03 | -1.18 | -0.0846 | 0.38 | -0.331 | 0.585 | -0.777 | 1.42
3 | TCTCGGAGGACACGATGGTCAGAGCTTTCCAGAG | 0.101 | -0.284 | -0.822 | -0.381 | -1.39 | -0.0198 | -0.18 | 0.7 | 1.73 | 1.07 | 1.01 | -0.167 | -0.797 | -0.992 | -1.04 | -0.421 | -0.66 | -0.201 | -0.829 | 1.51
4 | AATATAGGGTCATCGTAGGCCAGAGTACGCACAG | 7.57 | 6.66 | 2.71 | 5 | 1.56 | 6.26 | 7.29 | 6.57 | 3.61 | 5.37 | 4.87 | 5.42 | 1.96 | 1.99 | 2.4 | 4.98 | 0.973 | 5.35 | 1.7 | 4.58
5 | CCTACTGGGCCACCAGGTCATTGATATCAACGTT | 1.25 | 1.07 | 0.943 | 1.56 | -0.0133 | 3.16 | 4.32 | 4.3 | 1.41 | 3.26 | 4.8 | 6.19 | -0.327 | -0.298 | 1.02 | 1.73 | 0.656 | 1.75 | 0.342 | 1.98
6 | AGAACGAGGGCAATGAGTGGATAGCACGGGTGGC | 0.0707 | 0.00914 | -0.454 | -0.474 | -0.905 | 1.12 | 1.49 | 0.671 | 0.264 | 0.612 | 3.17 | 2.32 | 0.26 | -0.542 | -0.143 | -0.0216 | -0.0699 | -0.0529 | 0.296 | 1.72
7 | TAGCCTTGGTCATGGGCCAGTATACCACGCGAAC | -0.772 | -0.685 | -0.571 | -0.54 | -1.16 | -0.311 | 0.351 | -0.0225 | -0.592 | -0.107 | -1.28 | 0.113 | -0.568 | -0.717 | -0.713 | -0.329 | -0.952 | -0.342 | -1.21 | 0.734
8 | TAGCCTAGGTCAGGTCGGGCCAGTATACGCTATA | 2.66 | 1.06 | -0.52 | 0.724 | -0.502 | 1.71 | 0.639 | 0.781 | -0.544 | 0.204 | 0.315 | 1.69 | -0.681 | -1.44 | 0.477 | 1.51 | -0.668 | 1.25 | -1.19 | 3.24
9 | AATACAGGGTCATCGTAGACCAGAGTACGCACAG | 7.48 | 5.86 | 2.19 | 4.4 | 1.2 | 5.84 | 6.79 | 6.17 | 2.73 | 4.84 | 3.19 | 4.37 | 1.62 | 0.874 | 2.94 | 4.27 | 0.967 | 5.09 | 1.49 | 4.3
10 | ATATGTAGGTTATGGGTCATTCAGGTTGGTTCGC | 3.1 | 3.26 | 1.87 | 3.22 | 1.22 | 5.51 | 9.66 | 8.74 | 8.22 | 9.39 | 7.25 | 7.26 | 2.55 | 1.93 | 3.33 | 4 | 1.51 | 3.63 | 2.31 | 2.52
11 | CAAGCTAGGTCACCGGAAGGTCAAAGTCCGCATG | 6.4 | 6.14 | 4.88 | 5.32 | 0.898 | 5.38 | 5.86 | 5.76 | 2.96 | 4.67 | 4.7 | 5.3 | 0.445 | 0.749 | 9.68 | 6.22 | 2.44 | 7.91 | 3.45 | 5.53
12 | CCTACTGGGCCATAAGGTCATTGATATCAACGTT | 3.03 | 3.09 | 1.89 | 3.17 | 0.0476 | 4.14 | 4.49 | 4.98 | 3.38 | 4.64 | 4.4 | 5.28 | 0.506 | 0.0496 | 2.03 | 3.98 | 1.97 | 4.25 | 1.27 | 3.43
13 | TAGCCTACGTCAGATCGGGCCAGTATACGCTATA | -0.48 | -0.971 | -0.851 | -1.01 | -0.669 | -0.78 | 0.214 | -0.86 | -0.34 | -0.771 | -1.07 | -0.466 | -1.21 | 0.256 | -1.51 | -0.718 | -1.22 | -0.618 | -1.02 | -0.507
14 | ATCGAAAGGGCGAGGTGAGTATAGAGAAAGGGAA | 0.707 | 0.563 | -0.0358 | 0.463 | 0.173 | 1.38 | 0.612 | 0.445 | 0.457 | 0.394 | -0.0167 | 0.793 | 0.764 | 0.945 | 0.793 | 0.415 | 0.345 | 0.69 | 0.319 | 2.09
